Inconclusive results are not listed. Where a call stands in place of a potency, no number is given. A number with no mark means an inactive call. Calls of active or inactive are those of the source. Calls follow the shape of the dose curve; as a rule, active = well fitted inhibition curve with a large enough effect; inconclusive = small, poorly fitted or top-dose-only effect; inactive = no such curve, though single readings can be large or run the other way.
Potency is read from the fitted curve at half-maximal effect.

The experiment is described as follows: Primary fluorescence-based thiol-reactive (MSTI) qHTS assay for identification of artifact compounds. (AID 1845221). Also: nearly all actives have a fitted effect of over 65% in size.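 As to activity change, negative = thiol reactive: thiol-reactive compounds lower the probe fluorescence signal.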 The conditions noted are these: MSTI thiol-reactivity probe, 1 h; series mostly up to 53.8 µM. A digest of the protocol: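 A multi-concentration qHTS design tested compounds against 4 uM MSTI, pH 7.4 phosphate-buffered saline. Plates were protected from light for 1 h at room temperature before imaging fluorescence.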
For orientation: Quantitative high-throughput screening tests each substance at several concentrations.
As to `COc1cc(C(=O)OC[C@H]2O[C@@H](OC(C)(C)C(=O)O)[C@H](O)[C@@H](O)[C@@H]2O)cc(OC)c1O`, the Potency result is “inactive”.
Still for that read-out and setting: in the case of `C[C@]1(OC(=O)/C=C/c2ccc(O)cc2)C[C@@H](O)[C@]2(O)C=CO[C@@H](O[C@@H]3O[C@H](CO)[C@@H](O)[C@H](O)[C@H]3O)C12` (some centres not stated) it was “inactive”; in that of `CC(CCO)CCC1C2(C)CCCC(C)(C)C2CC[C@@]1(C)O` (some centres not stated), “inactive”.
For `COc1ccc(C(=O)OC2C3C=COC(OC4OC(CO)C(O)C(O)C4O)C3C3(CO)OC23)cc1OC` (configuration not stated), the Potency was 4.12 µM (active).
Take `COc1cccc(C)c1C(=O)O[C@@H]1C[C@H](O[C@H]2[C@H](O)C[C@H](O[C@@H]3CCC[C@H]4[C@H]3C=C[C@@H]3CCCC/C=C/[C@H]5C=C(C(=O)O)[C@@H](C)C[C@@]56OC(=O)C(=C6O)OC(=O)[C@@]34C)O[C@@H]2C)O[C@H](C)[C@H]1O`: the activity change, negative = thiol reactive was 170% [at 11.5 µM].
Turning to `CC(=O)OCC1=C[C@@H]2OC(=O)C3=CO[C@@H](O[C@@H]4O[C@H](CO)[C@@H](O)[C@H](O)[C@H]4O)[C@H]1[C@@H]32`, the Potency entry is “inactive”.
Same read-out and setting: in the case of `O=C(COCC(=O)N1CCN(C(c2ccccc2)c2ccccc2)CC1)Nc1ccc(Cl)cc1C(=O)O` it was “inactive”; in that of `CC1(C)CC[C@]2(C(=O)O[C@@H]3O[C@H](CO)[C@@H](O)[C@H](O)[C@H]3O)[C@H](O)C[C@]3(C)C(=CCC4[C@@]5(C)CC[C@H](O[C@@H]6OC[C@@H](O)[C@H](O)[C@H]6O)[C@@](C)(C(=O)O)C5CC[C@]43C)[C@@H]2C1` (some centres not stated), “inactive”; in that of `C=C1CCC2C(C)(C)CC(O)CC2(C)C1CCC(C)CCOC(=O)CCC(=O)O` (configuration not stated), “inactive”.
Consider `COc1cccc(C(=O)NCCNc2nc3cc(C)cc(C)c3cc2C#N)c1`, for which the Potency entry was “inactive”.
The same measure, in the same setting: under `C=C(CCO)C(=O)OCC1OCC(OC(=O)C(=C)CCO[C@@H]2O[C@H](COC(=O)C(=C)CCO[C@@H]3O[C@H](CO)[C@@H](O)[C@H](O)[C@H]3O)[C@@H](O)[C@H](O)[C@H]2O)C(O)C1O` (some centres not stated) stands “inactive”; under `C[C@@H]1C(=O)O[C@H](C)[C@H]1C[C@@H](O)[C@](C)(O)[C@H]1CC[C@@]2(O)C3=CC(=O)[C@@H]4C[C@@H](O)[C@@H](O)C[C@]4(C)C3CC[C@]12C` (some centres not stated), “inactive”.
